About 510 (0.14%) of roughly 360,000 compounds were called active. The sample holds actives, similar compounds and a random draw of the others, so the mix is not that of the screen.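 Rule for the calls: active = mean normalized replicate activity at least 40 and at least half of replicates scoring 40 or more; inconclusive = only one of the two criteria met; inactive = mean below 40 and under half of replicates reaching 40.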
Biological target: DNA repair and recombination protein RAD54-like (Homo sapiens) (UniProt Q92698)
Sequence (Q92698 whole entry, looked up): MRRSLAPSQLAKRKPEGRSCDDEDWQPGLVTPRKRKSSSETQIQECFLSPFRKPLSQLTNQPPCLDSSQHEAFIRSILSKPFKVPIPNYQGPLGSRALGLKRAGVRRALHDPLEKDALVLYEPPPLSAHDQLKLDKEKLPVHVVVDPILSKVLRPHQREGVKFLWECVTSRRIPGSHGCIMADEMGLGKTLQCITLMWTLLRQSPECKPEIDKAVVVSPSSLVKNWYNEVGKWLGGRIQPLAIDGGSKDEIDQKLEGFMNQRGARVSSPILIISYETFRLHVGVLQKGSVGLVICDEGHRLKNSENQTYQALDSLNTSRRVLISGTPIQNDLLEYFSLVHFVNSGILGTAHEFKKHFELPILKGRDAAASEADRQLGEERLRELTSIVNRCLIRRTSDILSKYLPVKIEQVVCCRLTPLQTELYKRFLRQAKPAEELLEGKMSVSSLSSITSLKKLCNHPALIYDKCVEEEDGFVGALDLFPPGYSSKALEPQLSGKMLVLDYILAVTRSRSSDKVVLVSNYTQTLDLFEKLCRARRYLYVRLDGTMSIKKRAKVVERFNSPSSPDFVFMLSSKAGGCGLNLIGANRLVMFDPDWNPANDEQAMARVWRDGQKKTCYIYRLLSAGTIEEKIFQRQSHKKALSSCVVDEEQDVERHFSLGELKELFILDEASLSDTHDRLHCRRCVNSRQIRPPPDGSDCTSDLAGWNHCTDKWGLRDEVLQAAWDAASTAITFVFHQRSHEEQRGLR
Assay: inhibitors of human RAD54 branch migration, primary screen, biochemical, fluorescence, single point (AID 602329);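 note: 0% = median of neutral control wells and 100% = median of positive control wells; inhibitors cause a drop in the FAM fluorescence signal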
Details: RAD54 Holliday junction branch migration, FAM/BHQ fluorescence; at 10.4 µM; stronger effect = higher value

inhibition, inactive:
CCCC#Cc1ccc([C@@H]2[C@H](CO)N3CCCCN(S(=O)(=O)c4ccccc4F)C[C@@H]23)cc1 6.77%, OC[C@@H]1[C@H](c2ccc(C3=CCCC3)cc2)[C@H]2CN(Cc3ccncc3)CCCCN12 1.55%, CN1c2ccc(C#Cc3cccnc3)cc2[C@@H]2[C@@H](CCN2S(=O)(=O)c2ccccc2)[C@H]1CO -8.94%, COc1ccc(-c2ccc3c(c2)[C@H]2[C@H](CCN2C(=O)c2ccc4c(c2)OCO4)[C@@H](CO)N3)cc1 -2.22%, CO[C@@H]1CN(C)C(=O)c2cc(NS(=O)(=O)CC(F)(F)F)ccc2OC[C@@H](C)N(Cc2ccccn2)C[C@H]1C -9.64%, CCOCCCNC(=O)c1cc2c(=O)n3ccccc3nc2s1 10.2%, CN1C(=O)c2cc(NS(=O)(=O)c3ccc(Cl)cc3)ccc2OC[C@@H]2O[C@H](CC(=O)O)CC[C@@H]21 -1.23%, O=C(NC1Cc2ccccc2C1)[C@@H]1[C@@H](CO)[C@@H]2Cn3c(ccc(C4=CCCC4)c3=O)[C@H]1N2CC1CC1 2.91%, CC(OC(=O)c1ccc(S(=O)(=O)N2CCOCC2)cc1)c1ccccc1 (stereo unspecified) 0.166%, COCC#Cc1cnc2c(c1)C(=O)N([C@H](C)CO)C[C@H](C)[C@H](CN(C)C(=O)Nc1cc(F)ccc1F)O2 0.435%, O=C(Cc1ccncc1)NCC[C@H]1CC[C@H](NC(=O)Nc2cccc(F)c2)[C@H](CO)O1 -5.21%, Cn1cnc(S(=O)(=O)N2C[C@H](O)COC[C@@H]3O[C@H](CC(=O)NCc4cccc(F)c4)CC[C@H]32)c1 7.2%, CCNC(=O)C[C@@H]1CC[C@@H]2[C@H](COC[C@H](O)CN2S(=O)(=O)c2ccc(Oc3ccccc3)cc2)O1 -6.18%, COc1ccc(NC(=O)N(C)C[C@H]2OCc3ccccc3-c3ccccc3C(=O)N([C@H](C)CO)C[C@@H]2C)cc1 -9.7%, CCC(=O)Nc1ccc2c(c1)C(=O)N(C)C[C@H](OC)[C@@H](C)CN(Cc1cccnc1)[C@H](C)CO2 -1.44%, Cc1cc(Nc2cc(N3CCN(C)CC3)nc(Sc3ccc(NC(=O)C4CC4)cc3)n2)n[nH]1 17.6%, O=S(=O)(c1ccc(F)cc1)N1CC[C@@H]2[C@@H](CO)Nc3ccc(-c4ccccc4F)cc3[C@@H]21 7.93%, O=C(NCCCN1CCOCC1)c1cc(-c2cccc(O)c2)on1 10.7%, CCC(=O)N(C)C[C@H]1Oc2ncc(C#C[C@@H](C)O)cc2C(=O)N([C@@H](C)CO)C[C@H]1C 0.495%, CCC(=O)N1C[C@@H](C)[C@@H](OC)CN(C)C(=O)c2ccc(NC(=O)c3ccccc3)cc2OC[C@H]1C -5.42%, CO[C@H]1CC[C@@H]2CCOc3c(C#N)cccc3C(=O)N(C)CCCC(=O)N(C)C[C@@H]1O2 -6.75%, O=C(COC(=O)CCCN1C(=O)c2cccc3cccc(c23)C1=O)NC1CCS(=O)(=O)C1 (stereo unspecified) -5.27%, CCCNC(=O)Nc1ccc2c(c1)C(=O)N(C)C[C@H](OC)[C@H](C)CN(Cc1ccncc1)[C@H](C)CO2 3.54%, C[C@@H]1CN([C@H](C)CO)C(=O)c2cc(NC(=O)CCCN(C)C)ccc2O[C@H]1CN(C)S(=O)(=O)c1ccc(Cl)cc1 3.22%, COc1ccc(NC(=O)N[C@@H]2CC[C@H](CC(=O)NC3CCC3)O[C@H]2CO)cc1 4.37%, CCCN(C)C[C@H]1Oc2cc(-c3ccc(C)cc3)ccc2S(=O)(=O)N([C@H](C)CO)C[C@H]1C -15%, COCC(=O)Nc1ccc2c(c1)[C@@H]1C[C@@H](CC(=O)N3CCN(C)CC3)O[C@H](CO)[C@@H]1O2 7.82%, Cc1ccccc1-c1ccc2c(c1)O[C@@H](CN(C)Cc1ccc(C(=O)O)cc1)[C@H](C)CN([C@H](C)CO)S2(=O)=O 0.48%, CCCC#Cc1cnc2c(c1)C(=O)N([C@H](C)CO)C[C@@H](C)[C@@H](CN(C)C(=O)Nc1ccccc1F)O2 -0.939%, CCC(=O)N1C[C@@H](C)[C@H](OC)CN(C)C(=O)c2ccc(NC(=O)c3cc(C)on3)cc2OC[C@H]1C -6.97%, CCC(=O)N(C)C[C@@H]1Oc2cc(C#CCOC)ccc2S(=O)(=O)N([C@@H](C)CO)C[C@@H]1C -1.77%, O=C(c1cccnc1)N1CCCCN2[C@@H](CO)[C@H](c3ccc(C#Cc4ccccc4)cc3)[C@@H]2C1 1.81%, COc1ccc(S(=O)(=O)N2CC[C@H]3[C@@H](CO)N(C)c4ccc(C#Cc5ccccc5OC)cc4[C@H]32)cc1 17.3%, O=C(C[C@@H]1C=C[C@@H](NC(=O)Nc2cccc(F)c2)[C@H](CO)O1)NCC1CCCCC1 -1.32%, CCCNC(=O)[C@H]1[C@H](CO)[C@H]2Cn3c(cccc3=O)[C@H]2N1Cc1ccccc1Cl -3.26%, Cc1noc(C)c1NC(=O)Nc1cccc2c1O[C@@H](CN(C)Cc1ccc3c(c1)OCO3)[C@@H](C)CN([C@@H](C)CO)C2=O 7.78%, CO[C@@H](CN(C)S(=O)(=O)c1cccc(Cl)c1)[C@H](C)CN([C@H](C)CO)S(=O)(=O)c1cccc(Cl)c1 1.71%, Clc1ccc2nc(-c3ccccc3)nc(C(Cl)Cl)c2c1 -6.9%, CN1c2ccc(C3=CCCCC3)cc2[C@@H]2[C@@H](CCN2C(=O)Nc2cc(F)ccc2F)[C@@H]1CO 7.43%, C[C@@H]1CN([C@@H](C)CO)S(=O)(=O)c2ccc(-c3ccccc3F)cc2O[C@H]1CN(C)Cc1cncnc1 -6.21%, CO[C@H]1CN(C)C(=O)c2cc(NC(=O)C3CCC3)ccc2OC[C@H](C)N(Cc2nccs2)C[C@H]1C 2.2%, C/C=C/c1ccc([C@@H]2[C@@H](CO)N(C(=O)CC)[C@H]2CN(C)C(=O)C2CC2)cc1 -7.87%, COc1ccc(NC(=O)Nc2ccc3c(c2)CC(=O)N([C@@H](C)CO)C[C@H](C)[C@H](CN(C)C(=O)Nc2ccc4c(c2)OCO4)O3)cc1 -3.32%, Cc1ccc(S(=O)(=O)N(C)C[C@@H]2Oc3ccc(NC(=O)Nc4ccc5c(c4)OCO5)cc3C(=O)N([C@@H](C)CO)C[C@@H]2C)cc1 2.81%, O=C(N[C@H]1CC[C@@H](CCNS(=O)(=O)c2cccc(Cl)c2)O[C@@H]1CO)c1ccncc1 -2.66%, O=c1oc2c(CN3CCCCC3)c(O)ccc2c2c1CCCCC2 3.11%, CN1CCC[C@@H]1CCO[C@](C)(c1ccccc1)c1ccc(Cl)cc1 11.3%, CO[C@@H]1CN(C)C(=O)c2cc(NS(=O)(=O)c3ccc(Cl)cc3)ccc2OC[C@H](C)NC[C@@H]1C -8.54%

inhibition, active:
COc1ccc(CN(C)C[C@@H]2Oc3ccc(NC(=O)Nc4ccc(OC)cc4)cc3C(=O)N([C@H](C)CO)C[C@H]2C)cc1 67.3%, O=C(NCCCN1CCOCC1)c1cnn2c(-c3ccccc3)cc(-c3ccccc3)nc12 58.3%, CC1CCc2sc3nc(N4CCN(CCO)CC4)n4ncnc4c3c2C1 (stereo unspecified) 53.7%
